# Assay results taken from PubChem BioAssay (NCI).
# “And” between values parts separate entries of the source, which are not always exact repeats. Equal entries are not always repeated. The panel holds about 83,000 compounds, 20% with a hit somewhere; the sample as a whole holds those more often.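 Values shown are percent growth following 48 h exposure of cells in 96-well plates to a single concentration of compound; below 10 was considered active.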 The source made the active and inactive calls.
# How the values were obtained:
# Assay in all cases: NCI-60 one-dose screen, 48 h (100 = growth as untreated, 0 = no growth, -100 = all killed)
# Conditions in all cases: 10 µM unless noted
# SR leukemia = system: SR leukemia
# RPMI-8226 leukemia = system: RPMI-8226 leukemia
# OVCAR-8 ovarian = system: OVCAR-8 ovarian
# OVCAR-5 ovarian = system: OVCAR-5 ovarian
# OVCAR-4 ovarian = system: OVCAR-4 ovarian
# SK-OV-3 ovarian = system: SK-OV-3 ovarian
# IGROV1 ovarian = system: IGROV1 ovarian
# OVCAR-3 ovarian = system: OVCAR-3 ovarian
# HS 578T breast = system: HS 578T breast
# NCI/ADR-RES ovarian = system: NCI/ADR-RES ovarian
SMILES,growth (SR leukemia),growth (RPMI-8226 leukemia),growth (OVCAR-8 ovarian),growth (OVCAR-5 ovarian),growth (OVCAR-4 ovarian),growth (SK-OV-3 ovarian),growth (IGROV1 ovarian),growth (OVCAR-3 ovarian),growth (HS 578T breast),growth (NCI/ADR-RES ovarian)
CC1=CC(=O)C=CC1=Nc1ccc(N(C)C)cc1,29.3% (inactive),66.5% (inactive) and -4.07% (active),85.7% (inactive) and 52% (inactive),140% (inactive) and 83.9% (inactive),44.9% (inactive) and 21.1% (inactive),94.2% (inactive) and 71.8% (inactive),88.5% (inactive) and 49.4% (inactive),69.4% (inactive) and -93.6% (active),109% (inactive),78.1% (inactive) and 37.9% (inactive)
O=C1C=CC[C@H](/C=C/c2ccccc2)O1,5.19% (active),-34.8% (active),21.2% (inactive) and 14.4% (inactive),57.6% (inactive) and 54.9% (inactive),36% (inactive) and 33.6% (inactive),132% (inactive) and 7.79% (active),-35.5% (active) and 15.7% (inactive),1.02% (active) and -41.3% (active),25.4% (inactive) and 19.5% (inactive),34% (inactive) and 28.9% (inactive)
COc1cc(NCCCCCNC(C)C)c2ncccc2c1,82.8% (inactive) and 133% (inactive),107% (inactive) and 98.1% (inactive),104% (inactive) and 89.6% (inactive),95.2% (inactive) and 86.9% (inactive),44.4% (inactive) and 45.7% (inactive),84.3% (inactive),90.3% (inactive) and 60.4% (inactive),92% (inactive),83.5% (inactive),91.5% (inactive) and 93.7% (inactive)
CCCC(=O)Oc1ccc(CC)cc1,90.5% (inactive),108% (inactive),98.1% (inactive),102% (inactive),97.3% (inactive),103% (inactive),104% (inactive),115% (inactive),113% (inactive),105% (inactive)
CS(=O)(=O)c1nsc(N)n1,98.8% (inactive),106% (inactive),104% (inactive),97.3% (inactive),103% (inactive),95.4% (inactive),101% (inactive),107% (inactive),103% (inactive),104% (inactive)
Cc1ccc(C(=O)c2ccc(C)cc2)cc1,84.3% (inactive) and 110% (inactive),86.8% (inactive) and 96.4% (inactive),94.3% (inactive) and 109% (inactive),103% (inactive),87.2% (inactive) and 117% (inactive),101% (inactive) and 107% (inactive),86.3% (inactive) and 99% (inactive),99.1% (inactive) and 105% (inactive),101% (inactive),93% (inactive)
Nc1ccc(O)c(C(=O)O)c1,99.8% (inactive),65% (inactive) and 108% (inactive),99.2% (inactive) and 106% (inactive) and 109% (inactive),121% (inactive) and 102% (inactive) and 91.1% (inactive),84% (inactive) and 105% (inactive) and 108% (inactive),105% (inactive) and 106% (inactive) and 119% (inactive),96.8% (inactive) and 111% (inactive) and 105% (inactive),100% (inactive) and 101% (inactive) and 115% (inactive),112% (inactive),103% (inactive) and 111% (inactive) and 93.9% (inactive)
Nc1ccccc1SC1CC(=O)N(c2ccc(I)cc2)C1=O (stereo not given),68.6% (inactive),85.1% (inactive),87.8% (inactive),90.3% (inactive),93.8% (inactive),95.5% (inactive),85.2% (inactive),87.1% (inactive),88.6% (inactive),91.6% (inactive)
Cn1c(N)c(N=O)c(=O)n(C)c1=O,92.4% (inactive) and 91.7% (inactive),104% (inactive) and 116% (inactive),96.8% (inactive) and 104% (inactive),111% (inactive) and 104% (inactive),111% (inactive) and 103% (inactive),111% (inactive) and 118% (inactive),105% (inactive),109% (inactive) and 90.7% (inactive),112% (inactive) and 94.4% (inactive),97.6% (inactive)
OC(CC(c1ccccc1)c1cccc2ccccc12)(c1ccccc1)c1ccccc1 (stereo not given),94.9% (inactive) and 63.1% (inactive),88.4% (inactive) and 67.4% (inactive),72.8% (inactive) and 87.1% (inactive),92.1% (inactive) and 89.9% (inactive),81.3% (inactive) and 75.7% (inactive),85.4% (inactive) and 93.1% (inactive),88.6% (inactive) and 84.8% (inactive),94.1% (inactive) and 90.6% (inactive),84.4% (inactive) and 86.6% (inactive),76.2% (inactive) and 70.3% (inactive)
NCCSSC/C=C\CSSCCN,107% (inactive),94.9% (inactive),97% (inactive),121% (inactive),103% (inactive),99.8% (inactive),115% (inactive),109% (inactive),93% (inactive),107% (inactive)
CCNCc1ccccc1,97.5% (inactive),119% (inactive),100% (inactive),98.5% (inactive),114% (inactive),97.5% (inactive),106% (inactive),102% (inactive),102% (inactive),102% (inactive)
CCOC(=O)C1=CC(=O)CC(C)(C)O1,82.1% (inactive) and 114% (inactive),92.8% (inactive) and 111% (inactive),114% (inactive) and 106% (inactive),110% (inactive) and 101% (inactive),128% (inactive) and 117% (inactive),108% (inactive) and 114% (inactive),103% (inactive) and 120% (inactive),118% (inactive) and 96.9% (inactive),117% (inactive),96.9% (inactive) and 110% (inactive)
COc1ccc(CCl)c(C)c1OC,105% (inactive),106% (inactive),99.3% (inactive),100% (inactive),109% (inactive),110% (inactive),104% (inactive),105% (inactive),105% (inactive),105% (inactive)
CCOC(C)=N,87.4% (inactive),92.7% (inactive),109% (inactive),102% (inactive),100% (inactive),97% (inactive),151% (inactive),110% (inactive),150% (inactive),109% (inactive)
O=C1C(=O)c2ccccc2C(O)=C1CC=C(Cl)Cl,43.4% (inactive) and 55.5% (inactive),44.7% (inactive) and 41.7% (inactive),44.3% (inactive),35.3% (inactive) and 87.2% (inactive),83.9% (inactive) and 84.4% (inactive),73.9% (inactive) and 58.4% (inactive),42.7% (inactive),65.8% (inactive) and 67.1% (inactive),82.3% (inactive) and 87.2% (inactive),57.6% (inactive) and 55.7% (inactive)
Cc1c(Cl)cc(Cl)c(N)c1Cl,117% (inactive),98.1% (inactive),104% (inactive),107% (inactive),108% (inactive),101% (inactive),114% (inactive),112% (inactive),95.3% (inactive),105% (inactive)
COC(=O)c1cc(C(=O)OC)cc([N+](=O)[O-])c1,74.7% (inactive),93.8% (inactive),93.5% (inactive),106% (inactive),106% (inactive),98.5% (inactive),118% (inactive),120% (inactive),103% (inactive),115% (inactive)
Nc1nc(-c2ccccn2)cc(-c2cc(-c3ccccn3)nc(N)n2)n1,92% (inactive),111% (inactive),106% (inactive),109% (inactive),105% (inactive),119% (inactive),108% (inactive),110% (inactive),127% (inactive),107% (inactive)
Cc1ccc(S(=O)(=O)n2ccnc2)cc1,140% (inactive),100% (inactive),100% (inactive),102% (inactive),102% (inactive),123% (inactive),75.5% (inactive),101% (inactive),111% (inactive),101% (inactive)
COC(=O)C(Cc1cn(C(C)=O)c2ccccc12)P(=O)(OC)OC (stereo not given),94.6% (inactive),101% (inactive),106% (inactive),103% (inactive),87% (inactive),113% (inactive),113% (inactive),106% (inactive),94.2% (inactive),95.3% (inactive)
COc1ccc(CCO)cc1,75.6% (inactive),110% (inactive),101% (inactive),103% (inactive),111% (inactive),109% (inactive),99.6% (inactive),111% (inactive),98.2% (inactive),108% (inactive)
